From PubChem BioAssay
Shown are actives, neighbours in structure and some others; about 5.2% of the full set was active somewhere.
Tau fibril FP – inhibitors of human tau fibril formation. Potency, µM (doses to about 57.7 µM), without a hit: top-dose activity, negative = inhibition, actives largely listed as inhibitors. 280,000 tested, 0.39% active. AID 1468. K18 P301L tau heparin fibrillization, Alexa594 FP, 6 h. P10636; note: potency is the fitted concentration of half-maximal effect; nearly all actives have a fitted effect of over 55% in size
Target sequence (P10636 561-689 P618L limits assumed): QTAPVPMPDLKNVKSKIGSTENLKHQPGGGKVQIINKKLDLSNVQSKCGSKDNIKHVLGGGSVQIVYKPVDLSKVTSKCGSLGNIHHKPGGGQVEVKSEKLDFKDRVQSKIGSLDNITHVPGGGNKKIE
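Recombinant K18 P301L […], labeled with Alexa 594 at 0.24 uM over 15 uM unlabeled; heparin inducer 20 uM final; 37 C, 6 hr; FP endpoint.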
Sfp PPTase inh – inhibitors of Bacillus subtilis Sfp phosphopantetheinyl transferase; Q9F4F7; Biochemical Sfp PPTase activity, qHTS; Potency, µM, for the others: largest response in the series, negative = inhibition, actives largely listed as inhibitors; 310,000 tested, 3.5% active; AID 1490;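 note: the enzyme is Sfp with the accession as filed and its product quenches rhodamine fluorescence; potency is the fitted concentration of half-maximal effect; 0% = enzyme reaction without inhibitor and -100% = no enzyme wells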
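After 15 min at room temperature with compound, 15 nM Sfp received 5 uM rhodamine-CoA plus 12.5 uM BHQ-2-ybbR (50 mM Hepes pH 7.6, 10 mM MgCl2). Rate came from the fluorescence difference over 30 min, ex 525/em 598 nm.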
Tau fluor counter – counter-screen for tau fibril formation inhibitors; tau K18 P301L Alexa594 fluorescence, heparin fibrillization; Potency, µM (top dose mostly 57.7 µM), without a hit: at the highest dose activity change, negative = decrease; 280,000 tested, 0.93% active; note: potency is the fitted concentration of half-maximal effect; nearly all actives have a fitted effect of over 55% in size
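Human tau K18 P301L (15 uM unlabeled, 0.24 uM Alexa 594-labeled) in 100 mM sodium acetate pH 7 with 20 uM heparin, 6 hr at 37 C. ThT 30 uM added, 1 hr ambient; Alexa 594 FP and total fluorescence read at 555/632 nm.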
Coupling enz – coupling enzyme interference in Giardia aldolase counter-screen. 290,000 tested, 0.67% active. coupling enzyme system counterscreen, AmpLite Red fluorescence. activity change, negative = inhibition, % at 58.2 µM, hits read low. AID 2472; in the data active = activity change below about -30%
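Final compound at 57.5 uM, incubated 10 min at RT with coupling enzyme reagent (glyceraldehyde-3-phosphate), then 20 min with substrate and AmpLite Red detection. Fluorescence read at 525/598 nm; tests interference with the coupling assay, not aldolase inhibition.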
Tau ThT inhib – tau fibrillization inhibition (ThT binding); recombinant tau K18 P301L (four-repeat tau fragment), heparin-induced fibrillization, ThT fluorescence; Potency, µM (titrated, usually from 57.4 µM), for the others: at the top dose activity, negative = inhibition, hits mostly inhibitors; 270,000 tested, 2.1% active; AID 1460; note: potency is the fitted concentration of half-maximal effect; nearly all actives have a fitted effect of over 55% in size
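In this qHTS, human K18 P301L tau is incubated with compound and heparin for 6 hr at 37 C, and Thioflavin T fluorescence then reports fibril load.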
* marks the source's active call; other numbers are inactive results; ? = inconclusive; / = no result shown; [ ] = dose if it differs, or a comment. Unless noted, calls come from the whole dose curve; as a rule, active = well fitted curve in the direction sought with a large enough effect; inconclusive = small, poorly fitted or top-dose-only effect, or another doubt; inactive = no such curve, though single readings can be large; an effect the other way counts as inactive or inconclusive. Unless noted, % is set by controls: 0 for no effect and ±100 for the full control effect.

SMILES | Tau fibril FP | Sfp PPTase inh | Tau fluor counter | Coupling enz | Tau ThT inhib
CC(=O)c1ccc(N(C)C)cc1 | 7% | 9% | -5% | -1 | -9%
CCOc1ccc(C(=O)c2cn(Cc3ccc(OC)cc3)c3cc(OC)c(OC)cc3c2=O)cc1 | 2% | / | -16% | / | -25%
Cc1cccc(NC(=O)/C(=C\c2ccco2)NC(=O)c2cccs2)c1 | 11% | 56µM* | 6% | -4 | 8%
Cn1c(=O)c(=O)n(C)c2cc(N3CCOCC3)c(NS(=O)(=O)c3ccc(Br)cc3)cc21 | / | 45µM* | / | -4 | /
O=C1C2Sc3[nH]c(=O)sc3C(c3ccccc3)C2C(=O)N1c1ccccc1 (stereo not drawn) | ? | 79µM* | ? | / | ?
O=S(=O)(c1ccccc1)c1nc(Nc2cccc(O)c2)sc1Cl | 1% | -16% | ? | 0 | -7%
O=C1Nc2cc(C(=O)N3CCN(c4ccccc4F)CC3)ccc2NC1CSCc1ccccc1F (stereo not drawn) | / | 56µM* | / | 0 | /
Cc1nc2cc(N=NC3=C(O)CCCC3=O)ccc2s1 | -4% | -9% | -26% | -3 | 16µM*
CC(C)(C)c1ccc(C(=O)NC(=S)NCc2ccco2)cc1 | / | 6% | / | / | /
CCCS(=O)(=O)c1nc(S(=O)(=O)c2ccc(C)cc2)c(NCc2ccccc2Cl)s1 | -10% | / | -22% | / | 0%
O=C(O)C(=O)/C(=C\c1ccccc1)c1ccc2ccccc2n1 | -3% | -1% | -12% | 1 | ?
COc1ccc(C(=O)Oc2ccc(F)cc2C(=O)/C=C/c2ccc(OC)c(OC)c2)cc1 | 7% | 1% | 0% | -2 | -10%
CNC(=S)N/N=C/c1ccccc1OCC(=O)O | 2% | 20µM* | -8% | 0 | -5%
COC(=O)Cc1c(C)nc2nc(-c3ccco3)[nH]n2c1=O | -1% | 56µM* | -7% | -3 | 3%
CC(=O)Nc1nc(C)c(-c2csc(Nc3ccccn3)n2)s1 | ? | -9% | ? | -1 | ?
O=C(/C=C/c1ccco1)NCC1CCCO1 (stereo not drawn) | ? | -70% | -20% | -1 | 14µM*
COc1ccc(Nc2cc(C)c3cc(NC(=O)COc4cccc(C)c4)ccc3n2)cc1 | ? | / | 11µM*[quencher] | / | 7.1µM*
Cc1ccc(/C=C/C(=O)Nc2ncc(C)s2)o1 | -13% | 13µM* | -18% | -11 | ?
Cc1ccc2c(=O)cc(C(=O)NCc3ccccc3)oc2c1 | 1% | / | -5% | / | 4%
CCCCC(=O)OC1=C(C(=O)c2ccccc2)N(C)S(=O)(=O)c2ccccc21 | 12% | / | -23% | / | 14µM*
COc1cccc(CNS(=O)(=O)c2ccc(N3CCCCS3(=O)=O)cc2)c1 | -8% | / | -4% | / | 9%
Cc1ccc(-n2c(SCC(=O)N3CCCc4ccccc43)nc3c([nH]c4ccccc43)c2=O)cc1 | 1% | / | -9% | / | 0%
O=C(OCC(=O)N1CCc2ccccc21)c1cncc(Br)c1 | -8% | -11% | -14% | -1 | ?
Cc1cc2c(c(=O)o1)C1O[C@](c3ccsc3)(Cc3cc(C#N)ccc31)O2 | / | -3% | / | -4 | /
Cc1cc(C)nc(SCC(=O)c2ccc([N+](=O)[O-])cc2)n1 | 4% | 45µM* | -18% | 1 | ?
SMILES | Tau fibril FP | Sfp PPTase inh | Tau fluor counter | Coupling enz | Tau ThT inhib
Cn1c(SCC(=O)c2ccc3c(c2)OCCO3)nnc1C1CC1 | -11% | 71µM* | -4% | 3 | -12%
Cc1ccc(C)n1-c1ccc(C(=O)/C=C/N(C)C)cc1 | 3% | 8% | -4% | 2 | -7%
Cc1cc(F)ccc1NC(=O)Cn1c(=O)ccc2cc(S(=O)(=O)N3CCC(C)CC3)ccc21 | -9% | / | -4% | / | 8%
COc1ccc(OC)c(CNc2ncnc3onc(-c4ccc(Cl)cc4)c23)c1 | -4% | / | -25% | / | -5%
Cc1cc(-c2ccccc2)c(C#N)c(=S)[nH]1 | 1% | 28µM* | -1% | 2 | -8%
NC(=NCc1ccc(Cl)cc1Cl)NC(=O)c1nc(Cl)c(N)nc1N | 7% | 25µM* | -26% | / | ?
CC1(OC(=O)CCc2ccccc2)C(=O)C=C2C=C(c3ccc(C#N)cc3)N(CCc3c[nH]c4ccccc34)C=C2C1=O (stereo not drawn) | 4%[11.6 µM] | 14% | -11%[11.6 µM] | -12 | ?
Oc1ccc(Nc2nc(-c3ccc4ccccc4c3)cs2)cc1 | ? | -9% | 7.9µM*[quencher] | -26 | 5µM*
Nc1c(C(=O)Nc2ccc(Cl)cc2F)sc2nc(-c3cccs3)ccc12 | -12% | / | 2.2µM*[quencher] | / | ?
Cc1cc(C)c2c(=O)n(CC(=O)NC3CCCC3)sc2n1 | 14µM* | 2.8µM* | -24% | -1 | 13µM*
COc1ccc(OC)c(-n2c(N)c(C(=O)NCC3CCCO3)c3nc4ccccc4nc32)c1 (stereo not drawn) | 4% | -3% | -16% | -6 | -10%
COC(=O)CCSc1nc(N2CCOCC2)c2c(c1C#N)CC(C)(C)OC2 | / | 79µM* | / | 6 | /
O=C(N/N=C/c1ccc2c(c1)OCO2)/C(=C/c1ccc2c(c1)OCO2)NC(=O)c1ccccc1 | -6% | 4% | -16% | 6 | -13%
COc1ccc(N/N=C(/C)c2cnnc(-c3ccccc3)n2)cc1 | 11% | -23% | ? | 1 | 2.8µM*
O=C(Nc1cccc(Cl)c1)c1ccc(NCCCN2CCOCC2)c([N+](=O)[O-])c1 | -9% | -10% | ? | 2 | 14µM*
Cc1ccc(NC(=O)c2ccc(CSc3ccccn3)cc2)c(O)c1 | 19% | 2% | 18µM*[quencher] | 0 | ?
CCOc1ccc(-c2nc(CN(Cc3ccccc3)C[C@@H]3CCC(=O)N3)c(C)o2)cc1 | 4% | 79µM* | 5% | -8 | -22%
CC(=O)c1sc2nc(-c3cccs3)ccc2c1N | -16% | 50µM* | ? | -1 | 16µM*
Cc1nc2cnc(N(C)C)nc2n(C)c1=O | / | 16% | / | 0 | /
Clc1ccc(Nc2ccc(-n3ccnc3)nn2)cc1Cl | ? | -7% | 13µM*[quencher] | 0 | 1%
COC(=O)N1CCC[C@@]2(CCN(Cc3nccs3)C2)C1 | / | 12% | / | -2 | /
Cc1ccc(N2C(=O)CS(=O)(=O)C23C(=O)N(Cc2ccccc2F)c2ccccc23)cc1Cl (stereo not drawn) | -15% | / | -1% | / | 4%
COc1cccc(-c2cc(NCc3ccccc3OC)ncn2)c1 | / | -4% | / | 1 | /
Cc1ccc(C(c2cccc(Br)c2)c2c(C)[nH]c3ccccc23)s1 (stereo not drawn) | ? | / | 5.6µM*[quencher] | / | ?
C=CCNc1nc(-c2c(C)nc3ncccn23)cs1 | / | 2% | / | 0 | /
Cc1ccccc1CN1CCN(CC(=O)NCc2ccccc2Cl)C1=O | -2% | / | -1% | / | 0%
